Results as given in PubChem BioAssay (NCATS).
Inconclusive results are not listed. Active and inactive are the calls of the source. Unless noted, calls follow the shape of the dose curve; as a rule, active = well fitted curve in the direction sought with a large enough effect; inconclusive = small, poorly fitted or top-dose-only effect, or another doubt; inactive = no such curve, though single readings can be large; an effect the other way counts as inactive or inconclusive. Numbered stars: 1 amine (or outer) side, 2 acyl side, 3 side chain; on linkers, the order of the positions; unused ones are H or OH. Bridge positions count the residues as written; N and C are the ends. Square brackets hold non-standard residues; d marks the D form. Peptide text beside a SMILES is read from it. I, II: the chains in the order shown. Actinocin(9to1) = Cc1c2oc3c(C)ccc(C(=O)[*:1])c3nc-2c(C(=O)[*:2])c(N)c1=O; NMeV = CN[C@H](C(=O)O)C(C)C; Sar = CNCC(=O)O

What was measured:
[1] = Cell Viability - N2a (AID 540); conditions: N2a mouse neuroblastoma cell viability; activity change, negative = cytotoxicity: at 92.2 µM (top of the series); also: nearly all actives have a fitted effect of over 45% in size; also: potency is read from the fitted curve at half-maximal effect;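 as to activity change, negative = cytotoxicity: plate controls were DMSO alone for no effect and tamoxifen control for full effect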
Method in brief: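 First, 1500 N2a cells per well incubate 5 hr at 37 °C; next, compounds are added and incubated 40 hr at 37 °C; finally CellTiter-Glo is added and luminescence read after 20 min, with AC50 derived by Hill modeling.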

[2] = Cell Viability - NIH 3T3 (AID 541); conditions: NIH 3T3 cell viability, qHTS; activity change, negative = cytotoxicity: at 92.2 µM (top of the series);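 also: cells exposed to compound for 40 hours; plate controls were DMSO alone for no effect and tamoxifen positive control for full effect; nearly all actives have a fitted effect of over 25% in size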
Method in brief: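 AC50 values reflect concentration-dependent loss of intracellular ATP in NIH 3T3 cells after 40 hr treatment in complete culture medium, quantified by luciferase-based luminescence.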

[3] = Cell Viability - HUV-EC-C (AID 542); conditions: HUV-EC-C endothelial cell viability, qHTS; series mostly up to 92.2 µM;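 also: cells exposed to compound for 40 hours; nearly all actives have a fitted effect of over 35% in size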; also: potency is read from the fitted curve at half-maximal effect; as to activity change, negative = cytotoxicity: % is scaled to controls: 0 for no effect and ±100 for the full control effect
Method in brief: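 Decrease in cellular ATP, quantified by luciferase luminescence, reflects toxicity in normal human vascular endothelial HUV-EC-C cells given compound for 40 hr in complete culture medium. Values are AC50s from concentration-response curves.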

[4] = Cell Viability - H-4-II-E (AID 543); conditions: H-4-II-E rat hepatoma viability; series mostly up to 92.2 µM;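 also: cells exposed to compound for 40 hours; nearly all actives have a fitted effect of over 35% in size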; also: potency is read from the fitted curve at half-maximal effect
Method in brief: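 Here, cytotoxicity is measured in the rat hepatoma line H-4-II-E as loss of intracellular ATP after 40 hr compound treatment, detected by luciferase luminescence.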

[5] = Cell Viability - SH-SY5Y (AID 544); conditions: SH-SY5Y neuroblastoma cell viability; viability change, negative = cytotoxic: at 92.2 µM (top of the series);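 also: cells exposed to compound for 40 hours; nearly all actives have a fitted effect of over 55% in size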
Method in brief: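 Cytotoxicity is scored as a concentration-dependent fall in intracellular ATP in human SH-SY5Y cells treated 40 hr in complete culture medium. Potency is expressed as AC50 from a Hill equation fit.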

[6] = Cell Viability - Renal Proximal Tubule (AID 545); conditions: renal proximal tubule cells viability, primary cells of rat origin; activity change, negative = cytotoxicity: at 91.7 µM (top of the series);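 also: cells exposed to compound for 40 hours; nearly all actives have a fitted effect of over 40% in size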; also: potency is read from the fitted curve at half-maximal effect
Method in brief: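 Luminescent ATP signal (CellTiter-Glo) served as the viability read-out after 40 hr compound exposure of freshly isolated rat proximal tubule cells at 37 °C. Concentration-dependent ATP loss was fitted with the Hill equation to give AC50.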

[7] = Cell Viability - Mesenchymal (AID 546); conditions: mesenchymal cells viability, qHTS; activity change, negative = cytotoxicity: at 91.7 µM (top of the series);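 also: cells exposed to compound for 40 hours before reading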
Method in brief: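 AC50 values reflect the drop in intracellular ATP in a human kidney mesenchymal line derived from normal glomeruli. Treatment lasts 40 hr at 37 °C in complete medium, and the signal comes from CellTiter-Glo luminescence.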

[8] = Cellular Toxicity (caspase-3) HepG2 (AID 654); conditions: HepG2 caspase-3 activation, luminescence; series mostly up to 92.2 µM; also: potency is read from the fitted curve at half-maximal effect;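 as to caspase-3 activation: cells exposed to compound for 16 hours before reading; 0% = DMSO alone and 100% = caspase signal from 100 µM tamoxifen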
Method in brief: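 qHTS, HepG2, 1500 cells/well, complete medium; cpd 16 h 37 °C; Caspase-Glo 3/7, 20 min RT; lum. Norm: DMSO vs 100 uM tamoxifen; AC50 Hill fit.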

[9] = Cellular Toxicity (caspase-3) Jurkat (AID 655); conditions: Jurkat caspase-3 activation, luminescence; series mostly up to 92.2 µM;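 also: cells exposed to compound for 16 h at 37 °C before reading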; also: potency is read from the fitted curve at half-maximal effect
Method in brief: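 5000 Jurkat cells/well; compound 16 hr, 37 °C; Caspase-Glo 3/7 added, 20 min RT; luminescence read. Norm: DMSO = 0%, tamoxifen 100 uM = 100%. AC50, Hill model.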

[10] = Cellular Toxicity (caspase-3) HUV-EC-C (AID 656); conditions: HUV-EC-C cells, caspase-3 activation (apoptosis), vehicle = 0, 100 µM tamoxifen = 100%; series mostly up to 92.2 µM
Method in brief: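 qHTS; HUV-EC-C, 1000 cells/well; 5 hr settle, 16 hr cmpd, 37°C; Caspase-Glo 3/7, 20 min RT; luminescence. Norm: DMSO = 0%, tamoxifen 100 uM = 100%. Hill-fit AC50.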

[11] = Cellular Toxicity (caspase-3) BJ (AID 658); conditions: BJ fibroblasts, luminescence, normalized: DMSO 0%, staurosporine 100%; series mostly up to 91.7 µM;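 also: 0% = DMSO basal and 100% = 10 µM staurosporine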
Method in brief: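 Readout: Caspase-Glo 3/7 luminescence increase in BJ cells after 16 hr treatment at 37 °C. Staurosporine and tamoxifen served as positive controls; AC50 values came from Hill modelling of data normalized to DMSO and 10 uM staurosporine.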

[12] = Cellular Toxicity (caspase-3) MRC-5 (AID 659); conditions: MRC-5 cells, luminescence; Potency: caspase-3 activation; series mostly up to 91.7 µM;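 also: cells exposed to compound for 16 h at 37 °C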; also: potency is read from the fitted curve at half-maximal effect;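 as to caspase-3 activation: 0% = DMSO basal and 100% = 10 µM staurosporine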
Method in brief: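 Concentration-dependent caspase 3/7 activation is measured in human normal lung fibroblasts (MRC-5) following 16-hour treatment. AC50 values come from standard Hill-equation modeling of luminescence normalized to DMSO and 10 uM staurosporine.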

[13] = Cellular Toxicity (caspase-3) Mesangial (AID 660); conditions: mesangial cells, normalized: DMSO 0%, 100 µM tamoxifen 100%; series mostly up to 91.7 µM;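 also: combined caspase 3 and 7 activity read by Caspase-Glo luminescence; cells exposed to compound for 16 h before the caspase read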
Method in brief: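 Concentration-response qHTS: compound-induced rise in caspase 3/7 luminescence in human mesangial cells after 16 h, normalized to DMSO and 100 uM tamoxifen controls.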

[14] = Cellular Toxicity (caspase-3) SK-N-SH (AID 661); conditions: SK-N-SH caspase-3 activation, qHTS; series mostly up to 91.7 µM; also: potency is read from the fitted curve at half-maximal effect;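 as to caspase-3 activation: 0% = DMSO basal and 100% = 10 µM staurosporine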
Method in brief: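 Caspase 3/7 activation is measured as a luminescence increase from aminoluciferin released by substrate cleavage in SK-N-SH cells after 16 hr compound treatment; values are AC50 from concentration-response curves.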

[15] = Cellular Toxicity (caspase-3) H-4-II-E (AID 663); conditions: H-4-II-E rat hepatoma; Potency: caspase-3 activation; series mostly up to 92.2 µM; also: potency is read from the fitted curve at half-maximal effect;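 as to caspase-3 activation: cells exposed to compound for 16 hr before readout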
Method in brief: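 Apoptosis induction is scored as increased luminescence from caspase 3/7 substrate cleavage in rat hepatoma H-4-II-E cells exposed to compound for 16 hr. Activity is scaled between DMSO and 100 uM tamoxifen.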

[16] = target: Mitogen-activated protein kinase 10 (Mus musculus) (UniProt Q61831); test: JNK3 AlphaScreen Assay (AID 530; active = well fitted curve in either direction with a large enough effect, not every such curve was filed as active;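 also: kinase came from lysate of stimulated human HepG2 cells; signal reports phosphorylation of biotinylated GST-cJun 1-79 at Ser73 with 10 µM ATP; % is scaled to controls: 0 for no effect and ±100 for the full control effect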); conditions: JNK3 lysate, c-Jun phosphorylation; series mostly up to 25.6 µM
Method in brief: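 Room-temperature AlphaScreen kinase assay; pre-activated HepG2 lysate as JNK3 source, biotin-GST-cJun(1-79) substrate, 10 uM ATP, compound 15 min preincubation.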

[17] = target: Glucocorticoid receptor (Homo sapiens) (UniProt P04150); test: GR-EFC Redistribution (AID 451; calls by dose curve; also: potency is read from the fitted curve at half-maximal effect); conditions: CHO-K1 GR-EFC translocation, beta-gal luminescence, 2 h
Method in brief: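 Translocation of GR-ED fusion to nuclear EA restores b-gal, read by luminescence after 1 h room-temperature detection. Engineered CHO-K1 biosensor cells, 1,000/well, exposed 2 h at 37 C to titrations up to 46 uM final.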

[18] = Stat Signaling Pathway (AID 446; active = well fitted curve in either direction with a large enough effect, not every such curve was filed as active;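 also: ME-180 cervical cancer cells given 40 pM IL-6 alongside compound; SIE-controlled beta-lactamase reporter measured as 460/530 nm FRET emission ratio; % is scaled to controls: 0 for no effect and ±100 for the full control effect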); conditions: ME-180 SIE beta-lactamase reporter, IL-6 stimulated, 5 h
Method in brief: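 ME-180 cells carrying a SIE-driven beta-lactamase reporter are stimulated with 40 pM IL-6 for 5 h at 37C in the presence of compound. The 460/530 nm FRET substrate ratio is read after 2.5 h at RT. Data are normalised to 300 pM IL-6 and to 125 nM JAK inhibitor controls.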

[19] = target: 3',5'-cyclic-AMP phosphodiesterase 4B (Homo sapiens) (UniProt Q07343); test: qHTS Assay for Inhibitors of PDE-IV (AID 607; active = well fitted activation curve with a large enough effect in the main read-out, with a control signal flat, not every such curve was filed as active; also: % of control where 0% means no effect); conditions: HEK293 ACTOne CNG channel cells, membrane potential fluorescence; series mostly up to 22.9 µM
Method in brief: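 HEK293 ACTOne cells with CNG channel (1000/well), endogenous PDE4; membrane potential dye, compounds up to 22.9 uM final. Fluorescence Ex 535/Em 590; RO 20-1724 (100 uM final) as reference.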

[20] = target: Glucocorticoid receptor (Homo sapiens) (UniProt P04150); test: GR-GFP Redistribution (AID 450;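 active = compounds whose dose series gives a full or clear partial fitted curve of increased nuclear translocation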; also: potency is read from the fitted curve at half-maximal effect); conditions: U2OS GR-GFP nuclear translocation, laser cytometry, 2 h

3',5'-cyclic-AMP phosphodiesterase 4B (Homo sapiens), sequence (Q07343 whole entry, looked up): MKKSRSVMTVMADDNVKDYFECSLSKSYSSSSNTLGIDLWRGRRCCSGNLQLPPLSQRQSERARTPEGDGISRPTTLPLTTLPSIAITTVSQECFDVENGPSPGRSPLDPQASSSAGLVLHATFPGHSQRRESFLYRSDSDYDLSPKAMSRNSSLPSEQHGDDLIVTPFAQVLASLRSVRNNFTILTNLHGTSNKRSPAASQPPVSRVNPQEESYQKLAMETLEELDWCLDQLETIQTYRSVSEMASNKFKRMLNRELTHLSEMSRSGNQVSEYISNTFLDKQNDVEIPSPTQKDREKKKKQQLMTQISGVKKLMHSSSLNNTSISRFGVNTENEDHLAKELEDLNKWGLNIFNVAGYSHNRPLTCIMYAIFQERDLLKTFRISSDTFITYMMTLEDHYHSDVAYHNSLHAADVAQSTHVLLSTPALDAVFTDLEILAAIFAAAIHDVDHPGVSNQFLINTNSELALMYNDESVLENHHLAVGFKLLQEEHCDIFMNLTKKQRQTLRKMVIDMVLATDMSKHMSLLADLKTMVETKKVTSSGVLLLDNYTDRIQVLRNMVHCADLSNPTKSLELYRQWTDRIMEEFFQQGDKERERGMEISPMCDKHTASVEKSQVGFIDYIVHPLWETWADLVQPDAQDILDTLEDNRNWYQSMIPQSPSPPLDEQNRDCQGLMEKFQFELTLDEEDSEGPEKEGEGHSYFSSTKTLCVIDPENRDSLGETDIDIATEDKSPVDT
Glucocorticoid receptor (Homo sapiens), sequence (P04150 whole entry, looked up, the tested form may be a part): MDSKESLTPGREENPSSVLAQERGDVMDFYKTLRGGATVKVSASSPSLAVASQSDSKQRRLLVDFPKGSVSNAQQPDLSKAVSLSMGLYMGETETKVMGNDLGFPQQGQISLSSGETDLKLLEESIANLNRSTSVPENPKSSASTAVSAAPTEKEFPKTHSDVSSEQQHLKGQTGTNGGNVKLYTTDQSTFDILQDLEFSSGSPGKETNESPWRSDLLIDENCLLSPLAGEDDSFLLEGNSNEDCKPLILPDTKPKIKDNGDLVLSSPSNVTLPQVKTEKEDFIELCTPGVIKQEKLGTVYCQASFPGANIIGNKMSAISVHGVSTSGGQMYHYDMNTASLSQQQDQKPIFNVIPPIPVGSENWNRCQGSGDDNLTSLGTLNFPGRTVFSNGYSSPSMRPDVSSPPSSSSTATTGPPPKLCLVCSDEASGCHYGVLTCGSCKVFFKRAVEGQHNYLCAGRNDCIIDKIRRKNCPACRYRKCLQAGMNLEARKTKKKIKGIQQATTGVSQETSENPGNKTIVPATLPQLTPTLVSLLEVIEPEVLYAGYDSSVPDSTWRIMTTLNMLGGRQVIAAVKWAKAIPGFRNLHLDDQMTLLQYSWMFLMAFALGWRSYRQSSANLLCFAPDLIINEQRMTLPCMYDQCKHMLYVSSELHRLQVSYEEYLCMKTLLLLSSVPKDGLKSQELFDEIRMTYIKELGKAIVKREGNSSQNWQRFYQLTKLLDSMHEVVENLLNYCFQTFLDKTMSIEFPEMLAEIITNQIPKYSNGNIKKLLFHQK

O=c1ccc2ccccc2o1
inactive: Potency [1] | Potency [2] | Potency [3] | Potency [4] | Potency [5] | activity change, negative = cytotoxicity [6] -6.1% | activity change, negative = cytotoxicity [7] 4.05% | Potency [8] | Potency [9] | outcome [10] | outcome [11] | Potency [12] | outcome [13] | Potency [14] | Potency [15]

CC[N+](CC)(CCNC(=O)C(=O)NCC[N+](CC)(CC)Cc1ccccc1Cl)Cc1ccccc1Cl
inactive: outcome [16]

CNCC[C@@H](Oc1ccccc1C)c1ccccc1
inactive: Potency [17] > 46 µM | outcome [16]

CCN1CCC[C@H]1CNC(=O)c1c(OC)ccc(Br)c1OC
inactive: activity, negative = inhibition ([18]; at 17.2 µM (top of the series)) 14.1% | outcome [19]

C[C@]12CC[C@@H]3c4ccc(O)cc4CC[C@H]3[C@@H]1CC[C@@H]2O
inactive: outcome [16] | Potency [1] | Potency [3] | activity change, negative = cytotoxicity [7] -23.1% | Potency [8] | Potency [9] | outcome [10] | outcome [11] | Potency [12] | outcome [13] | Potency [14] | Potency [15]

Cc1c2oc3c(C)ccc(C(=O)N[C@@H]4C(=O)N[C@H](C(C)C)C(=O)N5CCC[C@H]5C(=O)N(C)CC(=O)N(C)[C@@H](C(C)C)C(=O)O[C@@H]4C)c3nc-2c(C(=O)N[C@@H]2C(=O)N[C@H](C(C)C)C(=O)N3CCC[C@H]3C(=O)N(C)CC(=O)N(C)[C@@H](C(C)C)C(=O)O[C@@H]2C)c(N)c1=O (I: T[dV]P[Sar][NMeV] / II: T[dV]P[Sar][NMeV]; ester I:1-I:C, II:1-II:C; linker I:N-II:N via Actinocin(9to1))
active: Potency [4] 0.00398 µM | Potency [6] 0.001 µM | Potency [9] 0.00398 µM | Potency [14] 0.0158 µM | Potency [15] 0.126 µM
inactive: outcome [16] | Potency [3] | activity change, negative = cytotoxicity [7] -18.7% | Potency [8] | outcome [10] | outcome [11] | Potency [12] | outcome [13]

COc1c(C)c2c(c(O)c1C/C=C(\C)CCC(=O)O)C(=O)OC2
inactive: activity, negative = inhibition ([18]; at 17.2 µM (top of the series)) 8.02% | outcome [16] | outcome [19]

Cc1cc(N)c2cc(NC(=O)Nc3ccc4nc(C)cc(N)c4c3)ccc2n1
inactive: activity, negative = inhibition ([18]; at 7.69 µM (top of the series)) -4.38% | outcome [19]

COc1cc(NS(C)(=O)=O)ccc1Nc1c2ccccc2nc2ccccc12
inactive: Potency [20] > 46 µM | Potency [17] > 46 µM | outcome [19]

CN=C(NC#N)NCCSCc1csc(N=C(N)N)n1
inactive: Potency [20] > 46 µM | Potency [17] > 46 µM

C[C@H]1[C@H](NC(=O)/C(=N/OC(C)(C)C(=O)O)c2csc(N)n2)C(=O)N1S(=O)(=O)O (stereo in doubt)
inactive: activity, negative = inhibition ([18]; at 17.2 µM (top of the series)) 8.78% | Potency [20] > 20.6 µM | Potency [17] > 20.6 µM | outcome [19]

Cc1cccc(C)c1NC(=O)CN1CCN(CCCC(c2ccc(F)cc2)c2ccc(F)cc2)CC1
inactive: activity, negative = inhibition ([18]; at 17.2 µM (top of the series)) -20% | outcome [16]

Cc1cc(=O)n(-c2ccccc2)n1C
inactive: activity, negative = inhibition ([18]; at 17.2 µM (top of the series)) 10.3% | outcome [16] | outcome [19]

Nc1ccc(C(=O)O)cc1
inactive: Potency [1] | Potency [2] | Potency [3] | Potency [4] | Potency [5] | activity change, negative = cytotoxicity [6] -7.22% | activity change, negative = cytotoxicity [7] -3.72% | Potency [8] | Potency [9] | outcome [10] | outcome [11] | Potency [12] | outcome [13] | Potency [14] | Potency [15]

Oc1c(Cl)cc(Cl)cc1Sc1cc(Cl)cc(Cl)c1O
active: activity, negative = inhibition ([18]; at 17.2 µM (top of the series)) -99.1% | Potency [1] 31.6 µM | Potency [3] 20 µM | Potency [4] 31.6 µM
inactive: Potency [20] > 20.6 µM | activity change, negative = cytotoxicity [7] -28.4% | Potency [8] | outcome [10] | outcome [11] | Potency [12] | outcome [13] | Potency [14] | Potency [15]

C=CCc1ccc(O)c(OC)c1
inactive: outcome [16] | Potency [1] | Potency [2] | Potency [3] | Potency [4] | Potency [5] | activity change, negative = cytotoxicity [6] 5.39% | activity change, negative = cytotoxicity [7] 5.14% | Potency [8] | Potency [9] | outcome [10] | outcome [11] | Potency [12] | outcome [13] | Potency [14] | Potency [15]

CC(C)(C)CC(C)(C)c1ccc(OCCOCC[N+](C)(C)Cc2ccccc2)cc1
active: Potency [1] 5.01 µM | activity change, negative = cytotoxicity [2] -129% | Potency [3] 50.1 µM | activity change, negative = cytotoxicity [6] -90% | activity change, negative = cytotoxicity [7] -104% | Potency [8] 50.1 µM | Potency [12] 31.6 µM
inactive: activity, negative = inhibition ([18]; at 17.2 µM (top of the series)) -2.12% | Potency [4]
